Here are results for 104 compounds from PubChem BioAssay AID504861 (Broad Institute, 2011).

The structures appear in SMILES notation. About 290 (24%) of roughly 1,200 compounds were called active. Roughly 3% stayed inconclusive and do not appear here.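 How the source made its calls: active means compounds lowering cell viability signal with fitted half-maximal concentration at most ten times their highest tested concentration; inconclusive means flat fit with 30 to 70% signal loss, or poor fit; inactive means the rest.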 The list is a sample of the results. Entries that show only a call come without a potency. Potency and affinity values are given separately.

The assay is described as follows: HEK293T cell viability reduction, dose response, cytotoxicity control for LMP1 NF-kB inhibitor project, CellTiter-Glo luminescence, cherry-picks (AID 504861). Particulars: CellTiter-Glo ATP luminescence, 48 h; series mostly up to 26 µM.
Take `CCn1c2ccccc2c2cc(/C=N/NC(=O)c3ccncc3)ccc21`: the compound was called inactive. Take `COc1ccc(CCNC(=O)c2nnn(-c3ccc4c(c3)OCCO4)c2N)cc1OC`: the outcome was inactive. `CNS(=O)(=O)c1cccc(C(=O)OCC(=O)c2ccc3c(c2)OCCO3)c1`: the outcome was inactive. Turning to `O=C(c1noc2c1CCCC2)N1CCCCC1`, the compound was classed as inactive. As to `CC[C@H]1OC(=O)[C@H](C)[C@@H](O[C@H]2C[C@@](C)(OC)[C@@H](O)[C@H](C)O2)[C@H](C)[C@@H](O[C@@H]2O[C@H](C)C[C@H](N(C)C)[C@H]2O)[C@](C)(O)C[C@@H](C)C(=NOCOCCOC)[C@H](C)[C@@H](O)[C@]1(C)O`, the compound was called inactive. To `COc1cc2c(cc1OC)-c1cc(Nc3ccc4c(c3)OCCO4)nc(=O)n1CC2` belongs “inactive”.

Turning to `Cc1nc2ncccn2c1-c1csc(Nc2ccccc2)n1`, the call was inactive. In the case of `CCOC(=O)C1=C(C)NC(C)=C(C(=O)OCC)C1c1cn(-c2ccccc2)nc1-c1ccco1`, the compound was classed as inactive. As for `COCCn1c(SCCN2CCOCC2)nc2c1c(=O)[nH]c(=O)n2C`, the entry is “inactive”; as for `Cc1cccc(NC(=O)c2cnc3ccccn3c2=O)c1`, “inactive”; as for `CC(C)c1nnc(NC(=O)c2ccc(N3C(=O)CCC3=O)cc2)s1`, “inactive”. For the compound `COc1ccc(-n2c(SCC(=O)Nc3cc(C)on3)nc3c(c2=O)SCC3)cc1`, the call was inactive. For the compound `COc1ccc(/C=N/N=C/c2ccc(OC)c(OC)c2)cc1OC`, the outcome was inactive.

Regarding `COc1cc(/C=C2/SC(=S)N(Cc3ccccc3)C2=O)ccc1OCC(=O)O`, the compound was called inactive. As for `CCOCCCn1c(=S)[nH]c2ncccc2c1=O`, the entry is “inactive”. For the compound `O=c1c2c(nc3c(-c4ccc(Cl)cc4)c[nH]n13)CCCC2`, the compound was classed as inactive. To `CC(=NNC(=S)N1CCCCCC1)c1cccc2cccnc12` belongs “inactive”; to `CC1=C(CC(=O)O)c2cc(F)ccc2C1=Cc1ccc(S(C)(=O)=O)cc1`, “inactive”. As to `COc1ccc(OC)c(CCNC(=O)CCn2nc(C)c3c(C)n(-c4ccccc4)nc3c2=O)c1`, the compound was classed as inactive.

As for `COCCn1c(C)cc(C(=O)COC(=O)C23CC4CC(CC(O)(C4)C2)C3)c1C`, the call was inactive.

With `CC1CCc2nc(N)c(C#N)c(-c3cccnc3)c2C1` (centres undefined), the result was inactive. For `N#CCN(N=Nc1ccccc1)c1ccccc1`, the outcome was inactive. To `CC(NC(=O)CCOc1ccccc1)c1ccccc1` (centres undefined) belongs “inactive”. As for `C[C@@H](OC(=O)c1[nH]cnc1C(=O)N1CCc2ccccc2C1)c1ccccc1`, the entry is “inactive”; as for `COc1cccc(-c2nnc(NC(=O)c3ccc(S(=O)(=O)N(CC(C)C)CC(C)C)cc3)o2)c1`, “inactive”. As for `CCn1c2ccccc2c2cc(/C=N/n3cnnc3)ccc21`, the result was inactive.

With `C=CC[N+](C)(C)C/C(Cl)=C(\Cl)c1ccccc1`, the call was inactive.

For the compound `O=[N+]([O-])c1ccc(Cl)c(S(=O)(=O)NCC2CCCO2)c1` (centres undefined), the compound was called inactive. For the compound `c1ccc2c(-c3ccncc3)c[nH]c2c1`, the outcome was inactive. Regarding `COc1cc(/C=N/NC(=O)c2cc(C34CC5CC(CC(C5)C3)C4)[nH]n2)ccc1O`, the outcome was inactive. As for `Oc1ccccc1C=NN=Cc1c(O)ccc2ccccc12`, the entry is “inactive”; as for `Cc1ccccc1CC(=O)NCc1cccnc1`, “inactive”. Regarding `CCn1c2ccccc2c2cc(/C=N/NC(=O)c3cc(O)cc(O)c3)ccc21`, the outcome was inactive. As for `c1nc(NCc2ccc3c(c2)OCO3)c2cc(-c3ccoc3)ccc2n1`, the entry is “inactive”; as for `Oc1c(N=NC(=S)Nc2ccccc2F)c2ccccc2n1Cc1ccccc1F`, “inactive”; as for `CCS(=O)(=O)c1nnnn1-c1ccccc1S(C)(=O)=O`, “inactive”. Take `O=C1c2ccccc2C(=O)c2cc(N3CCCCC3)ccc21`: the compound was called inactive. `CC(C)c1cc(NC(=O)c2ccccc2)cc(C(C)C)c1O`: the compound was called inactive. With `O=C(NC(c1ccc(Cl)cc1)c1cc(Cl)c2cccnc2c1O)c1cccnc1` (centres undefined), the compound was classed as inactive. To `Nc1cc2ccncc2c2ccccc12` belongs “inactive”; to `CC1=C(C)C(OCCCl)N(c2cc(O)c(Cl)cc2F)C1=O` (centres undefined), “inactive”. Turning to `Cc1ccc(N2CCCCn3c2nc2c3c(=O)n(CC(=O)O)c(=O)n2C)cc1`, the call was inactive. To `Nc1ncnc(N2CCc3ccccc32)c1[N+](=O)[O-]` belongs “inactive”.

For the compound `COc1ccc(-c2cc3c(=O)n(CC(=O)NCCCN4CCN(Cc5ccccc5)CC4)ncn3n2)cc1`, the outcome was inactive. `Cc1ccccc1C(=O)N1CCN(c2ccc(NC(=O)c3cccs3)cc2)CC1`: the call was inactive. On to `COc1nc(Nc2nc3ccccc3c(=O)[nH]2)nc2ccc(C)cc12`, for which the outcome was inactive. Consider `COc1ccc2cc3c(N)nn(C(=O)c4ccccc4[N+](=O)[O-])c3nc2c1`, for which the outcome was inactive. For the compound `O=C(O)c1c2c(nc3ccccc13)/C(=C/c1ccc(O)cc1)CC2`, the compound was called inactive. For `Cc1nn(CCCC(=O)Nc2cccnc2Cl)c(C)c1[N+](=O)[O-]`, the outcome was inactive. Take `COCCN1Cc2cccc(C(=O)N3CCN(c4cc(C)ccc4C)CC3)c2C1=O`: the call was inactive.

Regarding `CCOC(=O)[C@H]1[C@H]2COc3ccc(OC)cc3[C@@H]2N2C(=O)CN(C)C(=O)[C@@]12C`, the compound was called inactive.

`CCn1nc(C(=O)Nc2nc(-c3ccccn3)cs2)c2ccccc2c1=O`: the compound was classed as inactive. `O=C(CN1C(=O)c2ccccc2S1(=O)=O)c1ccccc1`: the call was inactive. `COc1cc(C2NC(=O)NC(C)=C2C(=O)OC2CCCC(C)C2)cc(Br)c1O` (centres undefined): the result was inactive. `O=C(c1ccco1)N1CCN(S(=O)(=O)/C=C/c2ccccc2)CC1`: the result was inactive. As for `CCCN(CCC)S(=O)(=O)c1ccc(C(=O)Nc2nnc(-c3cc(OC)cc(OC)c3)o2)cc1`, the entry is “inactive”. Regarding `COc1cc(/C=N/NC(=S)Nc2cccc(C(=O)O)c2)ccc1O`, the compound was called inactive.

As to `S=C(N/N=C/c1ccc2ncccc2c1)Nc1cccnc1`, the call was inactive. As to `COc1ccc(CNC(=O)N2[C@H]3CC[C@@H]2C=C(c2ccc(F)cc2OCc2ccccc2)C3)cc1OC`, the compound was called inactive. In the case of `CCOc1cccc(CNc2nnnn2C)c1`, the call was inactive. For the compound `Cn1c(=O)[nH]c(=O)c2c1nc(CN1CCOCC1)n2CCCc1ccccc1`, the compound was classed as inactive. As for `O=C(c1ccc(C#CC2(O)CCCCC2)cc1)N1CCN(C(c2ccccc2)c2ccccc2)CC1`, the entry is “inactive”; as for `CN(CC(=O)Nc1cccnc1)S(=O)(=O)c1ccc(Br)cc1`, “inactive”; as for `CC1CCN(c2ccc(-c3ccc(NC(=O)C(F)(F)F)cc3)nn2)CC1`, “inactive”.

In the case of `Cc1ccc(-c2cc(N)n3nc(-c4ccc(C)cc4)cc3n2)cc1`, the call was inactive. On to `COc1ccc(S(=O)(=O)NC(CC(=O)NCc2ccco2)C(C)C)cc1` (centres undefined), for which the compound was called inactive.

Regarding `CC(=O)Nc1ccc(S(=O)(=O)N2CCCC2)cc1`, the call was inactive.

In the case of `CC(=O)Nc1nc(C)c(-c2csc(Nc3cccc([N+](=O)[O-])c3)n2)s1`, the call was inactive. As to `Nc1ccn([C@@H]2O[C@H](CO)[C@@H](O)C2O)c(=O)n1` (some centres undefined), the compound was called inactive. In the case of `CCOC(=O)N1CCN(C(=O)C2CCC(=O)N(Cc3ccccc3OC)C2)CC1` (centres undefined), the call was inactive. As for `Cc1csc(NC(=O)c2ccc(N3CCCC3=O)cc2)n1`, the entry is “inactive”; as for `COc1ccc(/C=C2\SC(=O)N(CCCC(=O)Nc3ccc(C(=O)O)cc3)C2=O)cc1`, “inactive”. To `O=C1/C(=C/c2ccncc2)SC(=S)N1Cc1ccccc1` belongs “inactive”. To `COc1ccccc1NC(=O)CC(c1ccc(OC(C)C)cc1)c1ccccc1OC` (centres undefined) belongs “inactive”; to `Brc1ccc(-c2csc(N3CCCCCC3)n2)cc1`, “inactive”; to `CC(C)(O)C#Cc1ccc([C@@H]2C[C@H]3CN(c4ccccc4)C(=O)[C@]34CCCN24)s1`, “inactive”.

As for `CN(C1CCCCC1)S(=O)(=O)c1ccc(C(=O)N2CCN(c3nc4ccccc4s3)CC2)cc1`, the outcome was inactive. As to `Cc1cccc(NC(=S)N=Nc2c(O)n(C)c3ccc(S(=O)(=O)N4CCOCC4)cc23)c1`, the compound was called inactive. As for `CC(CCc1ccco1)N(C)S(=O)(=O)c1csc(C(N)=O)c1` (centres undefined), the call was inactive. As for `CCC(=O)NC(c1ccc(C)cc1)c1cc(Cl)c2cccnc2c1O` (centres undefined), the entry is “inactive”; as for `O=C(Nc1ccncc1)OCc1ccccc1`, “inactive”. As for `CS(=O)(=O)N(CC(=O)Nc1ccc(F)cc1F)C1CCCCC1`, the entry is “inactive”; as for `COc1ccc(-c2cc3nc4n(c(=O)c3s2)CCC4)cc1`, “inactive”; as for `O=C(N/N=C(/CC(=O)c1cccs1)C(F)(F)F)c1ccc(O)cc1`, “inactive”.

Turning to `CC(C)(C)c1ccc(C(=O)N2CCC(=O)N(C(CO)Cc3ccccc3)CC2)cc1` (centres undefined), the compound was called inactive. To `COc1ccc(-n2c(C)c(C(C)=O)c3cc(OC(C)=O)ccc32)cc1` belongs “inactive”.

Regarding `O=c1nc(N/N=C/C=C/c2ccccc2)cn[nH]1`, the outcome was inactive. As for `COc1ccc2cc3c(N)nn(C(=O)c4cccc([N+](=O)[O-])c4)c3nc2c1`, the entry is “inactive”; as for `CCCc1cc(=O)[nH]c(SCC(=O)NC2CCCCC2)n1`, “inactive”; as for `O=Cc1cc(OCc2ccccc2)ccc1[B-](F)(F)F`, “inactive”.

Regarding `C[C@@H]1CN([C@@H](C)CO)S(=O)(=O)c2ccc(/C=C/c3ccccc3)cc2O[C@@H]1CN(C)Cc1ccc(C(=O)O)cc1`, the compound was called inactive. For `c1csc(CNc2ncnc3ccc(-c4ccoc4)cc23)c1`, the compound was called inactive. As for `CC(=O)OCC(=O)[C@@]1(O)CC[C@H]2[C@@H]3CCC4=CC(=O)CC[C@]4(C)[C@H]3[C@@H](O)C[C@@]21C`, the entry is “inactive”.

For `O=C(NCCc1ccccc1)c1ccccc1Cl`, the call was inactive.

With `COc1ccccc1-c1nnc(Sc2nc([N+](=O)[O-])nn2C)o1`, the compound was classed as inactive. With `Cc1ccc(NC(=O)/C=N/OCC(=O)NCc2ccccc2Cl)cc1`, the compound was called inactive.

Regarding `CSc1ccccc1C(=O)N1CCC2(CC1)CC(=O)c1ccccc1O2`, the call was inactive. Regarding `CSc1nc(N)nc(SCC(=O)C23CC4CC(CC(C4)C2)C3)c1C#N`, the result was inactive. As for `COc1cc2c(=O)n(CC3CCCO3)c(=O)n(CC(=O)Nc3cccc(Cl)c3)c2cc1OC` (centres undefined), the entry is “inactive”; as for `O=[N+]([O-])c1ccc(/C=N/Nc2cc(Cl)nc(-c3ccccc3)n2)cc1`, “inactive”; as for `Cc1nn(C(C)(C)C)c(C)c1/C=N/OC(=O)Nc1ccc(Cl)c(Cl)c1`, “inactive”. As to `COc1ccc(-c2csc3ncnc(NCCN4CCOCC4)c23)cc1`, the call was inactive.

`COc1ccc2cc(-c3cc(C(=O)OCC(=O)NC4CCS(=O)(=O)C4)c4ccccc4n3)ccc2c1` (centres undefined): the call was inactive. `CCOc1ccc(-c2cc(C(=O)N/N=C/c3ccc(O)cc3)c3ccccc3n2)cc1`: the compound was called inactive.
